# Laboratory results as given in PubChem BioAssay (NCATS).
# A number with no mark means an inactive call. A call without a number means that no potency is given here. For some of these results: Potency and affinity values are given separately. Active and inactive are the calls of the source.
# How the values were obtained:
# [1] = Ebola virus entry assay, green fluorescence channel
# [2] = Ebola virus entry assay, blue channel fluorescence
# [3] = Ebola virus entry assay, green fluorescence channel; remark: listed apart in the source
# [4] = Ebola virus entry assay, ratio channel readout
# [5] = Ebola virus entry assay, blue channel fluorescence; remark: listed apart in the source
# [6] = Ebola virus entry assay, ratio channel
# [7] = Ebola virus entry assay, green channel fluorescence
smiles,measurement,setting,value
Cc1ccc(NC(=O)c2ccc(CN3CCN(C)CC3)cc2)cc1Nc1nccc(-c2cccnc2)n1,efficacy,[1],71.5%
same,outcome,[2],inactive
same,outcome,[3],inactive
same,outcome,[4],inactive
same,AC50,[5],22.4 µM (active)
same,AC50,[6],12.6 µM (active)
N=C(N)c1ccc(OCCCCCOc2ccc(C(=N)N)cc2)cc1,efficacy,[1],22.7%
same,outcome,[2],inactive
same,outcome,[3],inactive
same,outcome,[4],inactive
same,outcome,[5],inactive
same,outcome,[6],inactive
C[C@@H](O[C@H]1OCCN(Cc2n[nH]c(=O)[nH]2)[C@H]1c1ccc(F)cc1)c1cc(C(F)(F)F)cc(C(F)(F)F)c1,efficacy,[1],67.5%
same,outcome,[2],inactive
same,outcome,[3],inactive
same,outcome,[4],inactive
same,AC50,[5],28.2 µM (active)
same,AC50,[6],28.2 µM (active)
CC(CN1c2ccccc2Sc2ccccc21)N(C)C (stereo unspecified),efficacy,[1],81.3%
same,outcome,[2],inactive
same,outcome,[3],inactive
same,outcome,[4],inactive
same,AC50,[5],39.8 µM (active)
same,AC50,[6],31.6 µM (active)
CCC(=O)O[C@H]1[C@H](O[C@@H]2[C@@H](C)[C@H](O[C@H]3C[C@@](C)(OC)[C@@H](O)[C@H](C)O3)[C@@H](C)C(=O)O[C@H](CC)[C@@](C)(O)[C@H](O)[C@@H](C)C(=O)[C@H](C)C[C@@]2(C)O)O[C@H](C)C[C@@H]1N(C)C,efficacy,[1],131%
same,outcome,[2],inactive
same,outcome,[3],inactive
same,outcome,[4],inactive
same,AC50,[5],14.1 µM (active)
same,AC50,[6],11.2 µM (active)
CN1C[C@H]2c3ccccc3Oc3ccc(Cl)cc3[C@@H]2C1,efficacy,[1],60.4%
same,outcome,[2],inactive
same,outcome,[3],inactive
same,outcome,[4],inactive
same,AC50,[5],22.4 µM (active)
same,AC50,[6],14.1 µM (active)
CC#C[C@]1(O)CC[C@H]2[C@@H]3CCC4=CC(=O)CCC4=C3[C@@H](c3ccc(N(C)C)cc3)C[C@@]21C,efficacy,[1],23.8%
same,outcome,[2],inactive
same,outcome,[3],inactive
same,outcome,[4],inactive
same,outcome,[5],inactive
same,outcome,[6],inactive
COC(=O)[C@H]1[C@H]2C[C@@H]3c4[nH]c5cc(OC)ccc5c4CCN3C[C@H]2C[C@@H](OC(=O)c2cc(OC)c(OC)c(OC)c2)[C@@H]1OC,efficacy,[1],32.6%
same,outcome,[2],inactive
same,outcome,[3],inactive
same,outcome,[4],inactive
same,AC50,[5],31.6 µM (active)
same,AC50,[6],25.1 µM (active)
O=C1c2c(O)ccc(O)c2C(=O)c2c(NCCNCCO)ccc(NCCNCCO)c21,efficacy,[1],-106%
same,AC50,[2],5.01 µM (active)
same,outcome,[3],inactive
same,outcome,[4],inactive
same,AC50,[5],12.6 µM (active)
same,AC50,[6],7.94 µM (active)
CC(N)C12CC3CC(CC(C3)C1)C2 (stereo unspecified),efficacy,[1],56.9%
same,outcome,[2],inactive
same,outcome,[3],inactive
same,outcome,[4],inactive
same,AC50,[5],28.2 µM (active)
same,AC50,[6],28.2 µM (active)
COC(=O)C1=C(C)NC(C)=C(C(=O)OCC(C)C)C1c1ccccc1[N+](=O)[O-] (stereo unspecified),efficacy,[1],55.8%
same,outcome,[2],inactive
same,outcome,[3],inactive
same,outcome,[4],inactive
same,AC50,[5],28.2 µM (active)
same,AC50,[6],17.8 µM (active)
C[C@H]1c2cccc(O)c2C(O)=C2C(=O)[C@]3(O)C(O)=C(C(N)=O)C(=O)[C@@H](N(C)C)[C@@H]3[C@@H](O)[C@@H]21,efficacy,[1],76.6%
same,outcome,[2],inactive
same,outcome,[3],inactive
same,outcome,[4],inactive
same,AC50,[5],25.1 µM (active)
same,AC50,[6],20 µM (active)
CC(=O)O[C@@]12CO[C@@H]1C[C@H](O)[C@@]1(C)C(=O)[C@H](O)C3=C(C)[C@@H](OC(=O)[C@H](O)[C@@H](NC(=O)OC(C)(C)C)c4ccccc4)C[C@@](O)([C@@H](OC(=O)c4ccccc4)[C@H]21)C3(C)C,efficacy,[1],57.5%
same,outcome,[2],inactive
same,outcome,[3],inactive
same,outcome,[4],inactive
same,outcome,[5],inactive
same,AC50,[6],20 µM (active)
CCOC(=O)Nc1ccc2c(c1)N(C(=O)CCN1CCOCC1)c1ccccc1S2,efficacy,[1],62.7%
same,outcome,[2],inactive
same,outcome,[3],inactive
same,outcome,[4],inactive
same,outcome,[5],inactive
same,outcome,[6],inactive
CC(=O)Oc1cc2c(s1)CCN(C(C(=O)C1CC1)c1ccccc1F)C2 (stereo unspecified),efficacy,[1],43.8%
same,outcome,[2],inactive
same,outcome,[3],inactive
same,outcome,[4],inactive
same,outcome,[5],inactive
same,outcome,[6],inactive
OCCOCCN1CCN(C(c2ccccc2)c2ccc(Cl)cc2)CC1 (stereo unspecified),efficacy,[1],86%
same,outcome,[2],inactive
same,outcome,[3],inactive
same,outcome,[4],inactive
same,AC50,[5],25.1 µM (active)
same,AC50,[6],31.6 µM (active)
CSc1ccc2c(c1)N(CCC1CCCCN1C)c1ccccc1S2 (stereo unspecified),efficacy,[1],-213%
same,AC50,[2],10 µM (active)
same,outcome,[3],inactive
same,outcome,[4],inactive
same,AC50,[5],3.55 µM (active)
same,AC50,[6],3.16 µM (active)
COc1cc2ncnc(Nc3ccc(F)c(Cl)c3)c2cc1OCCCN1CCOCC1,efficacy,[1],41.5%
same,AC50,[2],15.8 µM (active)
same,outcome,[3],inactive
same,outcome,[4],inactive
same,AC50,[5],2.82 µM (active)
same,AC50,[6],2.51 µM (active)
CN(C)CCCN1c2ccccc2Sc2ccc(Cl)cc21,efficacy,[1],-179%
same,AC50,[2],10 µM (active)
same,outcome,[3],inactive
same,outcome,[4],inactive
same,AC50,[5],14.1 µM (active)
same,AC50,[6],3.98 µM (active)
CN1CCc2cccc3c2[C@H]1Cc1ccc(O)c(O)c1-3,efficacy,[1],61.6%
same,outcome,[2],inactive
same,outcome,[3],inactive
same,outcome,[4],inactive
same,AC50,[5],28.2 µM (active)
same,AC50,[6],28.2 µM (active)
CN(C)CCOC(c1ccc(Cl)cc1)c1ccccn1 (stereo unspecified),efficacy,[1],34.3%
same,outcome,[2],inactive
same,outcome,[3],inactive
same,outcome,[4],inactive
same,AC50,[5],22.4 µM (active)
same,outcome,[6],inactive
COCCCOc1cc(C[C@@H](C[C@H](N)[C@@H](O)C[C@H](C(=O)NCC(C)(C)C(N)=O)C(C)C)C(C)C)ccc1OC,efficacy,[1],31.8%
same,outcome,[2],inactive
same,outcome,[3],inactive
same,outcome,[4],inactive
same,outcome,[5],inactive
same,outcome,[6],inactive
O[C@@H](c1cc(C(F)(F)F)nc2c(C(F)(F)F)cccc12)[C@H]1CCCCN1,efficacy,[1],-219%
same,AC50,[2],7.94 µM (active)
same,outcome,[3],inactive
same,AC50,[4],5.63 µM (active)
same,AC50,[5],1.58 µM (active)
same,AC50,[6],1.58 µM (active)
COc1cc2nc(N(C)CCCNC(=O)C3CCCO3)nc(N)c2cc1OC (stereo unspecified),efficacy,[1],46.7%
same,outcome,[2],inactive
same,outcome,[3],inactive
same,outcome,[4],inactive
same,AC50,[5],39.8 µM (active)
same,outcome,[6],inactive
CCc1c2c(nc3ccc(OC(=O)N4CCC(N5CCCCC5)CC4)cc13)-c1cc3c(c(=O)n1C2)COC(=O)[C@]3(O)CC,efficacy,[1],45.7%
same,outcome,[2],inactive
same,outcome,[3],inactive
same,outcome,[4],inactive
same,AC50,[5],20 µM (active)
same,AC50,[6],28.2 µM (active)
Cc1ccc(O)c([C@H](CCN(C(C)C)C(C)C)c2ccccc2)c1,efficacy,[1],106%
same,AC50,[2],12.6 µM (active)
same,outcome,[3],inactive
same,outcome,[4],inactive
same,AC50,[5],14.1 µM (active)
same,AC50,[6],12.6 µM (active)
O=C1c2cccc3c2[C@H](CCC3)CN1[C@@H]1CN2CCC1CC2,efficacy,[1],37.7%
same,outcome,[2],inactive
same,outcome,[3],inactive
same,outcome,[4],inactive
same,AC50,[5],20 µM (active)
same,AC50,[6],28.2 µM (active)
CC/C(=C(\c1ccccc1)c1ccc(OCCN(C)C)cc1)c1ccccc1,efficacy,[1],-205%
same,AC50,[2],1.12 µM (active)
same,outcome,[3],inactive
same,AC50,[4],1.26 µM (active)
same,AC50,[5],1.41 µM (active)
same,AC50,[6],1.12 µM (active)
CCc1ccc(CCOc2ccc(CC3SC(=O)NC3=O)cc2)nc1 (stereo unspecified),efficacy,[1],52.6%
same,outcome,[2],inactive
same,outcome,[3],inactive
same,outcome,[4],inactive
same,outcome,[5],inactive
same,outcome,[6],inactive
CC12CC3CC(C)(C1)CC(N)(C3)C2,efficacy,[1],58.3%
same,outcome,[2],inactive
same,outcome,[3],inactive
same,outcome,[4],inactive
same,AC50,[5],14.1 µM (active)
same,AC50,[6],14.1 µM (active)
Cc1ccc(-n2[nH]c(C)c(N=Nc3cccc(-c4cccc(C(=O)O)c4)c3O)c2=O)cc1C,efficacy,[1],128%
same,outcome,[2],inactive
same,outcome,[3],inactive
same,outcome,[4],inactive
same,outcome,[5],inactive
same,outcome,[6],inactive
O=C1Cc2cc(CCN3CCN(c4nsc5ccccc45)CC3)c(Cl)cc2N1,efficacy,[1],34%
same,outcome,[2],inactive
same,outcome,[3],inactive
same,outcome,[4],inactive
same,AC50,[5],22.4 µM (active)
same,AC50,[6],17.8 µM (active)
OCCN1CCN(CCCN2c3ccccc3Sc3ccc(Cl)cc32)CC1,efficacy,[1],88.4%
same,AC50,[2],6.31 µM (active)
same,outcome,[3],inactive
same,AC50,[4],5.63 µM (active)
same,AC50,[5],2.82 µM (active)
same,AC50,[6],2.24 µM (active)
COc1ccc([C@@H]2Sc3ccccc3N(CCN(C)C)C(=O)[C@@H]2OC(C)=O)cc1,efficacy,[1],53.7%
same,outcome,[2],inactive
same,outcome,[3],inactive
same,outcome,[4],inactive
same,AC50,[5],28.2 µM (active)
same,AC50,[6],25.1 µM (active)
CN1CCN(CCCN2c3ccccc3Sc3ccc(C(F)(F)F)cc32)CC1,efficacy,[1],-186%
same,AC50,[2],7.08 µM (active)
same,outcome,[3],inactive
same,outcome,[4],inactive
same,AC50,[5],3.55 µM (active)
same,AC50,[6],2.82 µM (active)
CN1CCC(=C2c3ccccc3C=Cc3ccccc32)CC1,efficacy,[1],67.2%
same,outcome,[2],inactive
same,outcome,[3],inactive
same,outcome,[4],inactive
same,AC50,[5],11.2 µM (active)
same,AC50,[6],10 µM (active)
Fc1ccc([C@@H]2CCNC[C@H]2COc2ccc3c(c2)OCO3)cc1,efficacy,[1],101%
same,AC50,[2],5.62 µM (active)
same,outcome,[3],inactive
same,AC50,[4],5.02 µM (active)
same,AC50,[5],5.01 µM (active)
same,AC50,[6],3.98 µM (active)
CC[C@]1(O)C[C@H]2CN(CCc3c([nH]c4ccccc34)[C@@](C(=O)OC)(c3cc4c(cc3OC)N(C=O)[C@H]3[C@@](O)(C(=O)OC)[C@H](OC(C)=O)[C@]5(CC)C=CCN6CC[C@]43[C@@H]65)C2)C1,efficacy,[1],37.5%
same,outcome,[2],inactive
same,outcome,[3],inactive
same,outcome,[4],inactive
same,AC50,[5],0.282 µM (active)
same,outcome,[6],inactive
Nc1nc(N)c2nc(-c3ccccc3)c(N)nc2n1,efficacy,[1],17.5%
same,outcome,[2],inactive
same,outcome,[3],inactive
same,outcome,[4],inactive
same,outcome,[5],inactive
same,outcome,[6],inactive
same,outcome,[7],inactive
CCN(CC)CCNC(=O)c1c(C)[nH]c(/C=C2\C(=O)Nc3ccc(F)cc32)c1C,efficacy,[1],-131%
same,AC50,[2],3.55 µM (active)
same,outcome,[3],inactive
same,AC50,[4],3.17 µM (active)
same,AC50,[5],1 µM (active)
same,AC50,[6],0.708 µM (active)
CC[C@@H]([C@H](C)O)n1ncn(-c2ccc(N3CCN(c4ccc(OC[C@@H]5CO[C@@](Cn6cncn6)(c6ccc(F)cc6F)C5)cc4)CC3)cc2)c1=O,efficacy,[1],27.6%
same,AC50,[2],10 µM (active)
same,outcome,[3],inactive
same,outcome,[4],inactive
same,AC50,[5],4.47 µM (active)
same,AC50,[6],3.98 µM (active)
CCc1nn(CCCN2CCN(c3cccc(Cl)c3)CC2)c(=O)n1CCOc1ccccc1,efficacy,[1],111%
same,outcome,[2],inactive
same,outcome,[3],inactive
same,outcome,[4],inactive
same,AC50,[5],39.8 µM (active)
same,AC50,[6],31.6 µM (active)
CC[C@@]1(O)C(=O)OCc2c1cc1n(c2=O)Cc2cc3c(CN(C)C)c(O)ccc3nc2-1,AC50,[1],31.6 µM (active)
same,outcome,[2],inactive
same,AC50,[3],7.94 µM (active)
same,outcome,[4],inactive
same,outcome,[5],inactive
same,AC50,[6],7.94 µM (active)
CCCCc1oc2ccc(NS(C)(=O)=O)cc2c1C(=O)c1ccc(OCCCN(CCCC)CCCC)cc1,efficacy,[1],-249%
same,AC50,[2],7.08 µM (active)
same,outcome,[3],inactive
same,outcome,[4],inactive
same,AC50,[5],0.891 µM (active)
same,AC50,[6],0.891 µM (active)
COC1=CC(=O)C[C@@H](C)[C@]12Oc1c(Cl)c(OC)cc(OC)c1C2=O,efficacy,[1],30%
same,outcome,[2],inactive
same,outcome,[3],inactive
same,outcome,[4],inactive
same,outcome,[5],inactive
same,outcome,[6],inactive
